Experimental data: PubChem BioAssay (NCI)
Compounds without any hit were thinned out: in the full panel of roughly 83,000, 20% have a hit.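 Method: cells in 96-well plates; compound added at one concentration; 48 h incubation; percent growth measured; values under 10 scored active.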 Activity calls are given as the source filed them.

How the values were obtained:
Test in all cases: NCI-60 one-dose screen, 48 h (100 = growth as untreated, 0 = no growth, -100 = all killed)
Conditions in all cases: 10 µM unless noted
[1] = system: NCI-H23 lung
[2] = system: NCI-H226 lung
[3] = system: NCI-H322M lung
[4] = system: HOP-62 NSCLC
[5] = system: NCI-H460 lung
[6] = system: HOP-92 NSCLC
[7] = system: NCI-H522 lung
[8] = system: A549/ATCC NSCLC
[9] = system: 786-0 renal
[10] = system: COLO 205 colon

Measured: growth

O=C(Nc1ccc(Oc2cccc(Cl)c2)c(Cl)c1)c1cnccn1
inactive: [1] 46.1% | [2] 64.1% | [3] 47.9% | [4] 41% | [5] 15.7% | [6] 62% | [7] 12.5% | [8] 23.9% | [9] 44.6% | [10] 12.3%

CCOC(=O)C1=C(C)NC(=O)NC1c1c(Cl)n(CCCl)c2ccccc12 (stereo not given)
inactive: [1] 92.5% | [2] 92% | [3] 92.6% | [4] 90.8% | [5] 98.9% | [6] 42.9% | [7] 90% | [8] 95.4% | [9] 92.9% | [10] 117%

O=C(/C=C/c1cn(-c2ccccc2)nc1-c1ccc(Cl)cc1)c1ccc(F)cc1
inactive: [1] 69.9% | [2] 85.8% | [3] 77.2% | [4] 102% | [5] 74% | [6] 99.2% | [7] 87.1% | [8] 79.7% | [9] 62.8% | [10] 93.4%

CCOC(=O)c1nn(-c2ccc(S(N)(=O)=O)cc2)c2nc(C)cc(=O)n12
inactive: [1] 98.5% | [2] 104% | [3] 102% | [4] 102% | [5] 109% | [6] 95% | [7] 100% | [8] 102% | [9] 96.5% | [10] 114%

COc1cc2c(c(OC)c1OC)CCC(c1cccc(NC(=O)c3ccc(Br)cc3)c1)O2 (stereo not given)
inactive: [1] 80.1% | [2] 72.4% | [3] 75.1% | [4] 87.2% | [5] 93.5% | [6] 58.5% | [7] 74.6% | [8] 67.4% | [9] 97.1% | [10] 85.8%

C#CCOc1cccc(Nc2ncnc3cc(NC(=O)C=C)ccc23)c1
active: [7] -17.5% | [9] 7.49%
inactive: [1] 30.3% | [2] 62.3% | [3] 50.3% | [4] 40.4% | [5] 16.1% | [6] 12.3% | [8] 29.7% | [10] 17.3%

COc1ccc(/C=C(\C#N)n2nnc3cc(Cl)ccc32)cc1
inactive: [2] 12.8% | [4] 40.8% | [8] 14.4%
active: [1] 8.62% | [3] 6.1% | [5] 1.99% | [6] -2.3% | [7] -15.7% | [9] -16.7% | [10] -13.2%

NC(=O)CSc1oc(-c2ccccc2)nc1S(=O)(=O)c1ccc(Br)cc1
inactive: [1] 79.8% | [2] 54.7% | [3] 89.8% | [4] 73.9% | [5] 71.6% | [7] 70.1% | [8] 74.5% | [9] 25.9% | [10] 107%
active: [6] 5.26%

Nc1nc(-c2ccc(Cl)cc2)nc2c1sc(=S)n2-c1ccccc1
inactive: [1] 48.8% | [2] 49.4% | [3] 45.7% | [4] 28.9% | [7] 56.4% | [8] 23.9% | [10] 64.4%
active: [5] 9.12% | [6] -19.3% | [9] -52.9%

CN(C)c1ccc(-c2c(C#N)c(N)nn2C(=O)c2ccc(NC(=O)c3ccccn3)cc2)cc1
inactive: [1] 96.5% | [2] 98.2% | [3] 96.7% | [4] 94.3% | [5] 94.2% | [6] 94.9% | [7] 91.4% | [8] 96.1% | [9] 96% | [10] 104%

CCCC/C=C/[C@@H]1C[C@H]1CCO
inactive: [1] 102% | [2] 91.5% | [3] 92.1% | [4] 90.5% | [5] 105% | [6] 96.5% | [7] 78.3% | [8] 96.7% | [9] 99.5% | [10] 100%

C=C1C(=O)O[C@H]2[C@H]1CC/C(COC(=O)c1cc3ccccc3s1)=C\CC[C@@]1(C)O[C@@H]21
active: [1] -46.4% | [2] -51.1% | [3] -25.8% | [4] -61.6% | [5] -57.3% | [6] -74.4% | [7] -70.1% | [8] -51.1% | [9] -83.4% | [10] -71.3%

COc1ccc(CN2c3ccccc3Sc3ccccc32)cc1F
inactive: [1] 30.7% | [2] 45.6% | [3] 43% | [4] 20.4% | [6] 50.4% | [8] 21.9% | [9] 22.5%
active: [5] 5.41% | [7] 4.53% | [10] -32.9%

Cn1c(I)c(C#CCO[Si](C)(C)C(C)(C)C)c(=O)[nH]c1=O
inactive: [1] 96.4% | [2] 108% | [3] 95.5% | [4] 96.9% | [5] 106% | [6] 59.4% | [7] 74.2% | [8] 107% | [9] 99% | [10] 82.7%

O=C1NC2(Nc3ccccc31)C(=O)Nc1c(Cl)cc(Cl)cc12 (stereo not given)
inactive: [1] 104% | [2] 93.8% | [3] 110% | [4] 84.7% | [5] 102% | [6] 106% | [7] 103% | [8] 110% | [9] 103% | [10] 119%

Nc1nc2ccccc2c2c1S(=O)(=O)c1ccc(Cl)cc1C2=O
inactive: [1] 37.9% | [2] 63.1% | [3] 63% | [4] 30.2% | [5] 23.5% | [8] 46.8% | [9] 16.2%
active: [6] -25.4% | [7] -73.5% | [10] -18%

Cc1sc2nc(NCCc3c[nH]c4ccc(Cl)cc34)[nH]c(=O)c2c1C
inactive: [1] 61.6% | [2] 70.6% | [3] 61.2% | [4] 34.7% | [5] 18.6% | [6] 46% | [9] 56.5% | [10] 22.3%
active: [7] -23.9% | [8] 0.107%

CCC(C)N(CCNc1cc(OC)cc2cccnc12)CC(C)C (stereo not given)
inactive: [1] 86.5% | [2] 92.7% | [3] 95.2% | [4] 107% | [5] 98% | [6] 105% | [7] 82.8% | [8] 102% | [9] 117% | [10] 96.6%

C#Cc1c2c(c(OC)c3c1OCO3)[C@H]([C@H]1OC(=O)c3c1ccc(OC)c3OC)N(C)CC2
inactive: [1] 86% | [2] 98% | [3] 94% | [4] 71.8% | [5] 96% | [6] 91.2% | [7] 60.3% | [8] 65.5% | [9] 95.4% | [10] 79.7%

Cn1ccnc1C(=O)/C=C/c1ccc(CC(=O)Nc2cc(C(F)(F)F)cc(C(F)(F)F)c2)cc1
inactive: [1] 85.4% | [2] 91.4% | [3] 73.2% | [4] 85.9% | [5] 55.3% | [6] 87% | [7] 77.4% | [8] 60.1% | [9] 65.6% | [10] 98.3%
